Assay outcomes (PubChem BioAssay)
EPAC1 antag – EPAC1 (human) antagonism; Potency, µM (top dose mostly 115 µM), hits mostly inhibitors; O95398; EPAC1 GEF assay, Rap1b-BODIPY-GDP exchange fluorescence; AID 720709; actives 0.14% (n = 360,000); note: nearly all actives have a fitted effect of over 50% in size
EPAC2 ag – EPAC2 (human) agonism | Q8WZA2 | EPAC2 activation, biochemical qHTS; response scale: 100% = 6.5 mM cAMP response | Potency, µM (highest dose often 154 µM), usual class: activators | actives 0.079% (n = 360,000) | AID 720711; note: nearly all actives have a fitted effect of over 50% in size
Target sequence (Q8WZA2 whole entry, looked up): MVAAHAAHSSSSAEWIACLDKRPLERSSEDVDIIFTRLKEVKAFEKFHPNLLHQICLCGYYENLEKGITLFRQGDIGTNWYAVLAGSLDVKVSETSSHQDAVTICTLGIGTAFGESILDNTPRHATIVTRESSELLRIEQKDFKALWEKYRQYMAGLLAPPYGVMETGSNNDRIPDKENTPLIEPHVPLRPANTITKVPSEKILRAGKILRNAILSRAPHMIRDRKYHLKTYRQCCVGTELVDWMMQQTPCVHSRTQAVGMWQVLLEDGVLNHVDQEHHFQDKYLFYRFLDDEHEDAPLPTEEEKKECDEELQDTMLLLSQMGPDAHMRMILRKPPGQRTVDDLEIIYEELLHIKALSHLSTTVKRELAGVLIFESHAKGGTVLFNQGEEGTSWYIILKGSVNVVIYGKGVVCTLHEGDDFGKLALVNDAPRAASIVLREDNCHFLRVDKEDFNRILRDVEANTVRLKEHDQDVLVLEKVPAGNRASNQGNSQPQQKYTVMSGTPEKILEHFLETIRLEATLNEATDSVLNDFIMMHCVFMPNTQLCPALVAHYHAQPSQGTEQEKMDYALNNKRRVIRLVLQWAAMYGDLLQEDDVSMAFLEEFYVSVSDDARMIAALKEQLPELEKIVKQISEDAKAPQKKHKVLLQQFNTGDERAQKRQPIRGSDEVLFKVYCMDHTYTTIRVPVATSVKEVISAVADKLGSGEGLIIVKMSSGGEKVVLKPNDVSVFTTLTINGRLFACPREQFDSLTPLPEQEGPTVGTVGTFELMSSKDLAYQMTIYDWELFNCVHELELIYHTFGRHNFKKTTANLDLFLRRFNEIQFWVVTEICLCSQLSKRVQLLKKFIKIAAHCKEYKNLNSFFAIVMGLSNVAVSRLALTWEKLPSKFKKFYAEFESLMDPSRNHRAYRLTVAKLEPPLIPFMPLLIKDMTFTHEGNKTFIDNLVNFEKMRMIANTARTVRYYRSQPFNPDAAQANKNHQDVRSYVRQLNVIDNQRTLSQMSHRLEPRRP
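Compounds were titrated in qHTS against a Rap1B-BODIPY-GDP (250 nM) complex with EPAC2 (100 nM) and GDP (50 uM). BODIPY-GDP release tracked at 480/540 nm over 30 min at room temperature, normalized to 6.5 mM cAMP.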
BRCA1 expr up – activators of BRCA1 expression | MCF7-BRCA1-FFLuc reporter, luminescence, 48 h; response scale: scaled: vehicle 0%, 10 µM genistein 100% | Potency, µM (highest dose often 46.1 µM), most hits filed as activators | actives 1.1% (n = 380,000); note: nearly all actives have a fitted effect of over 80% in size
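Quantitative HTS in MCF7 cells stably reporting BRCA1 expression via firefly luciferase. Compound treatment lasts 48 h at 37 °C in phenol-red free MEM. Activation is expressed relative to genistein at 10 microM and DMSO.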
EPAC2 antagonist – EPAC2 (human) antagonism; EPAC2 GEF exchange of Rap1B-BODIPY-GDP, fluorescence; Q8WZA2; actives 0.18% (n = 360,000); Potency, µM (titrated, usually from 114 µM), most hits filed as inhibitors; note: nearly all actives have a fitted effect of over 45% in size
RGS4 inhibitor – inhibitors of human regulator of G protein signaling 4 | P49798 | Transcreener GDP fluorescence polarization, RGS4-accelerated GTP hydrolysis | Potency, µM (top dose mostly 114 µM), most hits filed as inhibitors | actives 0.039% (n = 390,000); note: nearly all actives have a fitted effect of over 75% in size
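MLSMR compounds (23 nl, pin-transferred) preincubated 10 min at room temperature with a 500nM (2x) first reagent, then RGS4 at 900nM (2x) plus Transcreener GDP mix added; fluorescence polarization (620/688 nm) read before and after 90 min at 30 °C.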
EPAC1 agonist – EPAC1 (human) agonism; Potency, µM (titrated, usually from 154 µM), most hits filed as activators; AID 720707; O95398; actives 0.073% (n = 360,000); EPAC1 agonist qHTS, biochemical assay; response scale: 100% = response to 6.5 mM cAMP; note: nearly all actives have a fitted effect of over 60% in size
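Nucleotide exchange assay: 100 nM EPAC1 with 250 nM Rap1B loaded with BODIPY-GDP and 50 uM GDP, room temperature. Fluorescence (480/540 nm) read every 5 min for 30 min; signal change normalized to 6.5 mM cAMP as full agonist.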
Each line names hits and unclear results; the compound was inactive in the other large screens. Only some compounds are listed: those with a hit (about 1.3% of all), similar ones and a draw of the others. Calls come from the whole dose curve; as a rule, active = well fitted curve in the direction sought with a large enough effect; inconclusive = small, poorly fitted or top-dose-only effect, or another doubt; inactive = no such curve, though single readings can be large; an effect the other way counts as inactive or inconclusive.

CC(=O)Nc1cccc(C(=O)OC(C(=O)c2ccc(C)cc2)c2ccccc2)c1 (configuration not stated)	none
COc1ccc(CNc2ncccc2[N+](=O)[O-])cc1	BRCA1 expr up inconclusive
COCCCNC(=O)C1CC(=O)N(CCc2ccc(OC)c(OC)c2)C1 (configuration not stated)	none
CC1(C)CC(=O)C=C(c2ccc(-c3ccccc3)cc2)C1	BRCA1 expr up 10µM
O=C1c2ccccc2S(=O)(=O)c2cc(N3CCC(C(=O)N4CCCCC4)CC3)ccc21	EPAC2 ag 25.1µM, EPAC1 agonist 79.4µM
Cc1ccc(/C=N/NC(=O)c2cccs2)cc1[N+](=O)[O-]	BRCA1 expr up 12.6µM
CCc1nnc(NS(=O)(=O)c2ccc(NC(=S)NC(=O)c3ccc(Br)cc3)cc2)s1	EPAC1 antag 56µM, RGS4 inhibitor inconclusive
Cc1cc(C)c2c(N)c(C(=O)NC3CCCC3)sc2n1	none
COc1ccc2nc3cc([N+](=O)[O-])ccc3c(NNc3ccc([N+](=O)[O-])cc3)c2c1	none
Cc1nc(-c2ccc3c(c2)OCO3)cs1	BRCA1 expr up inconclusive
Nc1nonc1-n1nnc(C(=O)N/N=C/c2ccc(OCc3cccc(Cl)c3)cc2)c1CN1CCCCC1	BRCA1 expr up 2.51µM
Cc1cc(C)nc(NC(=O)Nc2ccc3c(c2)OCO3)c1	BRCA1 expr up inconclusive
CCOC(=O)/C=C(\C)Sc1cc(O)c2ccccc2c1O	EPAC1 antag inconclusive, EPAC2 antagonist 44.7µM, RGS4 inhibitor inconclusive
COCCNC(=O)C1CCCN(Cc2ccccc2F)CC1 (configuration not stated)	none (no result: RGS4 inhibitor)
Nc1nonc1-c1noc(CCCN2C(=O)c3ccccc3C2=O)n1	BRCA1 expr up 4.5µM
COc1ccc(CNC(=O)c2ccc(CNS(=O)(=O)c3ccc(OC)cc3)cc2)cc1	none (no result: EPAC1 antag, EPAC2 ag, EPAC2 antagonist, EPAC1 agonist)
COc1cc(/C=C2/SC(=Nc3ccc(O)cc3)NC2=O)ccc1O	none
O=C(NC1CCCCC1)N1CCc2ccccc21	BRCA1 expr up 11µM
COc1cc(NS(=O)(=O)c2ccc(Nc3nc(-c4ccccc4)cs3)cc2)nc(OC)n1	EPAC1 antag 79.4µM
Cc1nc2ccccc2n1-c1ccccc1	none
Cc1ccc(Cn2ccc(-c3cnc(-c4ccccc4)s3)n2)cc1	EPAC1 agonist inconclusive
COc1ccc(-c2nc(SC)n(S(=O)(=O)c3ccccc3)n2)cc1	BRCA1 expr up 10µM
COc1ccc(-c2csc(N(C)C(=O)c3cccs3)n2)cc1	BRCA1 expr up 10µM
COc1cc(Cl)c(NS(=O)(=O)c2ccc(-c3cnc(C4CC4)o3)cc2)c(OC)c1	none (no result: EPAC1 antag, EPAC2 ag, EPAC2 antagonist, EPAC1 agonist)
O=C(CSc1ccccc1C(=O)O)c1ccc(Cl)cc1	BRCA1 expr up 10µM
CCOC(=O)c1csc(NC(=O)c2ccc(OCC)cc2)n1	none
O=C(NCc1ccco1)c1sc2cc(F)ccc2c1Cl	BRCA1 expr up 12.6µM
COC(=O)c1sccc1NC(=O)Nc1cccc(OC)c1	none
CC(C)Sc1nnc(NC(=O)c2ccc3c(c2)OCO3)s1	BRCA1 expr up 2.51µM
OC(c1ccc(F)cc1)c1nc(-c2cc3ccccc3o2)cs1 (configuration not stated)	BRCA1 expr up 1.78µM (no result: RGS4 inhibitor)
Oc1ccc(N=Cc2ccc(-c3cccs3)s2)cc1	EPAC1 antag 32µM, EPAC2 antagonist inconclusive
COC(=O)Cc1c(C)c2ccc(OC(=O)c3ccco3)cc2oc1=O	EPAC2 ag 6.3µM
Cc1nc(/C(N)=N/OC(=O)c2ccccc2Cl)c(C(F)(F)F)o1	BRCA1 expr up 11.2µM
Cc1ccccc1C(=O)NNC(=O)c1ccoc1C	none
COc1ccc(-c2cn3cccnc3n2)cc1Br	BRCA1 expr up 11.2µM
Cc1ccc2oc(C(=O)Nc3ccc(S(=O)(=O)Nc4onc(C)c4C)cc3)c(C)c2c1	BRCA1 expr up 11.2µM, EPAC2 antagonist inconclusive
CCc1nnc(NC(=O)Nc2ccccc2OC)s1	BRCA1 expr up 6.31µM
CC(=O)c1cccc(NC(=O)c2cc(-c3ccc(F)cc3)on2)c1	none
CCOc1ccc(N(CC(=O)Nc2ccc(C)c(C)c2)S(C)(=O)=O)cc1	BRCA1 expr up 2µM
Cc1ccc(Nc2nc3nonc3nc2N(C)C)cc1	none
CCCCCOc1ccc(C2C(C(=O)c3ccc(C)o3)=C(O)C(=O)N2c2cc(C)on2)cc1 (configuration not stated)	none
CN(C)c1ccc(/C=C2\C=Cc3cc(N)ccc32)cc1	none (no result: EPAC1 antag, EPAC2 ag, EPAC2 antagonist, RGS4 inhibitor, EPAC1 agonist)
COCc1nc(-c2ccc(-c3ccccc3)nc2OC)no1	BRCA1 expr up 10µM
O=C(O)c1cc(/C=C/c2ccc(N3CCOCC3)cc2)nc2ccccc12	none
Cc1cc(/C=C2\C(=N)N3N=C(c4ccco4)SC3=NC2=O)c(C)n1Cc1ccccc1	EPAC1 antag inconclusive
O=C(Cn1cnc2ccccc2c1=O)c1ccc(Cl)cc1	BRCA1 expr up 8.9µM
COc1ccc(CNc2cccnc2Cl)cc1	BRCA1 expr up 10µM (no result: RGS4 inhibitor)
Cc1ccc(C(=O)NCCCNc2ccc(C(F)(F)F)cc2[N+](=O)[O-])cc1	none
COCc1nc(-c2ccc(-c3ccc(OC)cc3)nc2OC)no1	none
Cc1ccc(C2C=C(c3ccccc3)Nc3nc(NS(=O)(=O)c4ccc(C)cc4)nn32)cc1 (configuration not stated)	none (no result: EPAC1 antag, EPAC2 ag, BRCA1 expr up, EPAC2 antagonist, EPAC1 agonist)
CCOC(=O)c1oc2cc(O)cc(C)c2c(=O)c1-c1cscn1	none
Cc1ccc(S(=O)(=O)N2C(=O)c3cccc4cccc2c34)cc1	EPAC1 antag inconclusive, EPAC2 antagonist inconclusive
Cc1ccc(NC(=O)Nc2ccc3c(c2)CCC3)cc1C	none
O=C(NCCc1csc2nc(-c3ccccc3F)nn12)C(=O)Nc1cc(F)ccc1F	none (no result: EPAC1 antag, EPAC2 ag, BRCA1 expr up, EPAC2 antagonist, EPAC1 agonist)
CN(C)c1cc(Cl)c2nonc2c1N	EPAC1 antag 50.1µM, RGS4 inhibitor inconclusive
Cc1ccc(-n2c(N)c(C(=O)Nc3c(C)n(C)n(-c4ccccc4)c3=O)c3nc4ccccc4nc32)cc1	none
O=C1N(Cc2cccc(Cl)c2)C[C@@H]2C[C@@H](c3cccn3-c3cccnc3)N3CCC[C@@]123	none
